# Test results: PubChem BioAssay AID1852 (Sanford-Burnham Center for Chemical Genomics, 2009)
# About 1,100 (44%) of roughly 2,500 compounds were called active. So high a share suggests a set chosen from earlier hits. Some of the results follow. Unmarked numbers belong to inactive results.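 The calls were made as follows: active = inhibition above 50% at 4 µM in the single-point screen; inactive = inhibition of 50% or less.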
# Test: blockers of TNF-a NF-kB luciferase induction – cell-based, HEK293T NF-kB-Luc, luminescence, selectivity assay for NOD1/NOD2 signaling inhibitor project, primary screen (AID 1852)
# Details: TNF-a induced, 14 h, at 4 µM, active compounds read high
row,SMILES,inhibition
1,COc1ccc2c(c1)c(C(C)=O)c(C)n2CCc1ccccc1,53.2% (active)
2,O=C(N/N=C\c1c(O)ccc2ccccc12)c1cncc(Br)c1,54.9% (active)
3,Cc1[nH]c2ccccc2c1C(=O)CCl,95.3% (active)
4,O=C1NC(=O)/C(=C\c2ccc(Oc3cnccn3)cc2)S1,-64.2%
5,COc1ccc(-n2c(Cc3cccn3C)nnc2SCC(=O)Nc2ccc(F)cc2)cc1,-4%
6,Cc1ccc(-n2ncc(Br)c(Br)c2=O)cc1,105% (active)
7,COc1ccc(N2CCN(S(=O)(=O)c3ccc4c(c3)NC(=O)C(C)S4)CC2)cc1 (stereo unspecified),23.6%
8,Cc1cccnc1Nc1nc(-c2ccccn2)cs1,104% (active)
9,O=C(c1ccc(S(=O)(=O)c2ccccc2Cl)c([N+](=O)[O-])c1)N1CCCCCC1,26.2%
10,N#CC1=C(SCC(=O)NC23CC4CC(CC(C4)C2)C3)NC(=O)C(C#N)C12CCCCC2 (stereo unspecified),66.1% (active)
11,CC(C)CCn1c(Sc2nc3ccccc3o2)nc2c1c(=O)[nH]c(=O)n2C,26.6%
12,Cc1nc(Sc2ccc(Br)cc2)c(C#N)c(C)c1[N+](=O)[O-],-8.7%
13,COC(=O)CSc1nnc(-c2sc3ccccc3c2Cl)o1,48.5%
14,COc1ccccc1-c1cc(C(F)(F)F)nc(S(=O)(=O)CCCC(=O)N2CCCCC2C)n1 (stereo unspecified),66.8% (active)
15,CN(C)c1ccnc2sc(C(N)=O)c(N)c12,83.5% (active)
16,O=S(=O)(Nc1nc2ccccc2nc1N1CCN(c2ccccc2F)CC1)c1ccc(Cl)cc1,86.2% (active)
17,O=C(Nc1cccc(-c2ccc(N3CCCCC3)nn2)c1)C(F)(F)F,-90.7%
18,COc1ccc(C(=O)N/N=C/c2ccc(OC(=O)c3cccc4ccccc34)c([N+](=O)[O-])c2)cc1,41.6%
19,CC(C)CC(=O)/C(=C\c1ccc(Cl)cc1Cl)n1cncn1,64.5% (active)
20,Cc1cc(Cl)ccc1OCC(=O)Nc1ccccc1NS(=O)(=O)c1cccs1,21.7%
21,O=C(O)COc1ccc(-c2nccc(-c3ccccn3)n2)cc1,43.3%
22,CC[C@@H](C)[C@H](NC(=O)OC(C)(C)C)c1nnc(S(=O)(=O)Cc2cc(C)ccc2C)o1,38.2%
23,O=C(CCl)N1N=C(c2cccs2)CC1c1ccco1 (stereo unspecified),55.2% (active)
24,O=C(Nc1ccc(Oc2cccnc2)cc1)C1CCN(Cc2cc(Cl)ccc2O)CC1,47.8%

row,SMILES,inhibition
1,CCOc1ccc(Nc2ncnc3ccc([N+](=O)[O-])cc23)cc1,63.8% (active)
2,CCOC(=O)c1ccc(NC(=O)Cn2ncc(Cl)c(Cl)c2=O)cc1,60.3% (active)
3,Cc1ccccc1OCc1nc2ccccc2c(=O)n1/N=C/c1cn[nH]c1-c1ccc(Br)cc1,3.5%
4,COc1ccc(NC(=O)COC(=O)/C=C/C(=O)OCC(=O)Nc2ccc(OC)c(Cl)c2)cc1Cl,17.7%
5,COc1cccc(N2CCN(c3ncnc4c3[nH]c3ccccc34)CC2C)c1 (stereo unspecified),106% (active)
6,COc1ccc(CN(C)S(=O)(=O)c2nnc(NC(=O)c3cccc(F)c3)s2)cc1,29.9%
7,COc1cc(/C=C2\C(=N)N3N=C(S(C)(=O)=O)SC3=NC2=O)ccc1OCCOc1ccccc1C,-26.4%
8,Nc1c(Cl)ncnc1N/N=C/c1ccccn1,109% (active)
9,O=C1CCN(CCc2ccccc2)CCN1CCOc1ccccc1,-6.2%
10,COc1ccc(CCNc2ncnc3c2oc2ccccc23)cc1OC,54.8% (active)
11,Cc1cc(Br)ccc1NC(=O)CNC(=O)Cn1ncc(Cl)c(Cl)c1=O,94.4% (active)
12,CCn1c(=O)cc(SCC(=O)Nc2ccc(C)cn2)c2ccccc21,35.4%
13,Cc1ccc(NS(=O)(=O)c2cc([N+](=O)[O-])ccc2NNC(=S)Nc2cc(C)ccc2C)c(C)c1,77.3% (active)
14,CC(=O)c1cccc(NC(=O)/C=C/c2ccc([N+](=O)[O-])s2)c1,99.5% (active)
15,Cc1cc(Nc2nc3ccccc3nc2Cl)n(-c2ccc([N+](=O)[O-])cc2)n1,28.5%
16,CC1CCCCN1c1ncnc(N)c1[N+](=O)[O-] (stereo unspecified),59.2% (active)
17,COc1cc(OC)cc(-c2cc3nc(C)c(CCC(=O)O)c(C)n3n2)c1,85.7% (active)
18,COc1cccc(C(=O)c2sc(NC(C)C)nc2N)c1,41.4%
19,Cc1ccc(/C=C/c2ccc(N(C)C)cc2)[n+](C)c1,28.5%
20,Brc1ccc2ncnc(Nc3ccc(N4CCOCC4)cc3)c2c1,83.9% (active)
21,Cc1c(CCC(=O)O)c(=O)oc2c(C)c(OCc3ccccc3Cl)ccc12,17.1%
22,Cn1nccc1C(=O)N1CCN(c2ccccc2F)CC1,-23.6%
23,C=CC[n+]1c(-c2ccc(C)cc2)csc1Nc1ccc(NC(C)=O)cc1,99.4% (active)
24,CC(=O)c1ccc(Sc2nnnn2-c2ccccc2)c([N+](=O)[O-])c1,61.3% (active)

row,SMILES,inhibition
1,O=C(Nc1nc(-c2ccccc2)cs1)C1CCCN(S(=O)(=O)c2ccccc2)C1 (stereo unspecified),87.9% (active)
2,Cc1ccc(Nc2cc(C)nn2-c2nc(C)cc(=O)[nH]2)cc1,107% (active)
3,O=C(CSCc1ccccc1Cl)N1CCN(c2ccccn2)CC1,-30.9%
4,CC(C)(C)c1ccc(S(=O)(=O)/N=C2\C=C(NS(=O)(=O)c3ccccc3)C(=O)c3ccccc32)cc1,96.3% (active)
5,Cc1c(C(=O)OCC(=O)c2c(N)n(CC(C)C)c(=O)n(C)c2=O)oc2ccccc12,26.4%
6,O=C(NCCc1ccccc1)c1ccc2c(c1)OCCCO2,100% (active)
7,C=CC[n+]1ccc(/C=C2\C=Cc3cc(C)ccc3N2CC)c2ccccc21,84.9% (active)
8,COc1ccc2nc(Nc3nc(C)c(C(C)=O)s3)sc2c1,-12.9%
9,COc1ccc(C)cc1S(=O)(=O)N1CCN(C(=O)c2ncoc2-c2ccc(F)cc2)CC1,14.4%
10,COc1ccc(/C=C2\CN(Cc3ccccc3)C/C(=C\c3ccc(OC)c(O)c3)C2=O)cc1O,77.4% (active)
11,Cc1nc(N2CCN(C(=O)COc3ccccc3)CC2)c2c(C)c(C)sc2n1,23.4%
12,CCn1c(SCC(=O)Nc2nc(-c3ccccc3)cs2)nnc1-c1ccccc1,34.3%
13,COCCNC(=S)N(CCc1c(C)[nH]c2ccc(C)cc12)Cc1cc(OC)c(OC)c(OC)c1,19.3%
14,Cc1ccc(C(=O)OCn2ncc(Cl)c(Cl)c2=O)cc1,88.1% (active)
15,CC(=O)/C=C/n1c(=S)oc2ccccc21,94.2% (active)
16,Cc1ccc(Cc2cnc(N3C(=N)SC(c4ccccc4)C3=O)s2)cc1 (stereo unspecified),99.6% (active)
17,NC(=O)c1c(NC(=O)CCCC(=O)O)sc2c1CCCCCC2,16.7%
18,Nc1nc(CSc2nc3ccccc3s2)nc(Nc2ccccc2)n1,-3%
19,Cc1ccc(NCC(=O)N/N=C\c2ccc([N+](=O)[O-])o2)cc1,35.7%
20,O=C(Nc1nnc(-c2ccccc2)o1)c1ccc(Cl)cc1,104% (active)
21,CCOC(=O)N1CCN(C(=O)c2ccc(Cn3c(=S)[nH]c4ccc(Br)cc4c3=O)cc2)CC1,43.2%
22,O=c1c2cc(Br)ccc2nc(-c2ccc(Cl)cc2)n1O,-30%
23,CN(C)c1ccc(C(C(=O)NCc2ccccc2)N(Cc2ccco2)C(=O)c2snc(C(N)=O)c2N)cc1 (stereo unspecified),11.8%
24,Cn1c2ccccc2c(=O)c2c(=O)n(C3CCCCC3)c(-c3cccs3)nc21,23.4%

row,SMILES,inhibition
1,COc1cccc(C(=O)N/N=C(/c2ccccc2)c2ccccn2)c1,62.2% (active)
2,O=[N+]([O-])c1ccc(Oc2ccc(F)cc2)c2ccncc12,61.5% (active)
3,O=C(Cc1ccc(Cl)cc1)c1c[nH]c(C(=O)NCc2cccnc2)c1,90.1% (active)
4,CCOC(=O)N1CCN(C(=O)c2ccc3c(c2)N(C)C(=O)/C(=C\c2ccc(OCC)c(OC)c2)S3)CC1,21.6%
5,Oc1nc(Nc2ccc(Cl)cc2Cl)sc1/C=C1\C=Nc2ccccc21,5.6%
6,CC1=C(C(=O)OCc2ccc3c(c2)OCO3)C(c2ccccc2)NC(=O)N1 (stereo unspecified),96.6% (active)
7,O=C(NC(=S)N1CCN(c2ccc(C(F)(F)F)cc2[N+](=O)[O-])CC1)c1cccs1,101% (active)
8,COc1ccc(-c2cc3nc(C)n(N)c(=O)c3s2)cc1,78.3% (active)
9,O=C(Nc1ccc(N2CCN(c3ncccc3C(F)(F)F)CC2)nc1)c1cccs1,64.1% (active)
10,Cc1nc2ccc(NC(=O)CCS(=O)(=O)c3ccccc3)cc2s1,-1.1%
11,O=C(Nc1nnc(-c2ccc(Cl)s2)o1)C1CC1,-5.5%
12,COc1ccc(/C=N/NC(=O)c2ccc(Br)o2)cc1Cn1cc([N+](=O)[O-])cn1,-16%
13,O=[N+]([O-])c1ccc(O)c(/C=N/Nc2ccc(Cl)nn2)c1,70.3% (active)
14,NC(=S)N=Nc1c(O)n(Cc2ccc(Br)cc2)c2ccccc12,-15.1%
15,Cc1ccc(O)c(C(=O)c2cnc3c(c2)COc2ccc(C)cc2-3)c1,22%
16,CCN(c1ccccc1)S(=O)(=O)c1ccc(NC(=O)c2nc(S(C)(=O)=O)ncc2Cl)cc1,30%
17,COc1cccc(N=Nc2c(N)[nH]n3c(=O)cc(-c4ccccc4)nc23)c1,75.4% (active)
18,COc1ccc(Cc2noc(CN3CCN(Cc4cccc(Cl)c4)CC3)n2)cc1OC,35.8%
19,COc1ccc(OCc2cc(C(=O)N3CCC(c4ccccc4)CC3)no2)c(Cl)c1,-96.3%
20,Fc1ccc(CSc2nnc(-c3ccncc3)o2)cc1,70.1% (active)
21,COc1ccc(NC(=S)NC(NC(=O)c2ccc(Cl)cc2Cl)C(Cl)(Cl)Cl)c([N+](=O)[O-])c1 (stereo unspecified),34.9%
22,O=C(Nc1ccc(N2CCN(C(=O)c3ccc(Cl)cc3)CC2)cc1)c1ccc2c(c1)OCCO2,86.8% (active)
23,COC(=O)c1ccc2c(c1)C(C)(C)C(/C=C/c1ccccc1O)=[N+]2C,-7.6%
24,CCCn1c(NC(=O)c2ccc(Cl)c(S(=O)(=O)N3CCCC3)c2)nc2ccccc21,24.9%
